# Measurements reported in PubChem BioAssay (Tox21).
# A number with no mark means an inactive call. Activity calls are given as the source filed them. The call rests on the fitted dose curve; in most records, active means well fitted activation curve with a large enough effect in the repeat runs; inconclusive means weak or mixed curves; inactive means flat fitted curve, though single readings scatter.
# Target: KiSS-1 receptor (Homo sapiens) (UniProt Q969F8)
# Test: Human kisspeptin (KISS1R) small molecule agonists, calcium flux assay in KISS1R-HEK293 cells (AID 1920064)
# Conditions: KISS1R-HEK293, calcium flux fluorescence, agonist; series mostly up to 76.8 µM; activation: at the top concentration
# Source text: National Center for Advancing Translational Sciences [NCATS]
# Division of Preclinical Innovation [DPI]
# U.S. Environmental Protection Agency [EPA]
# National Institutes of Environmental Health Sciences [NIEHS]
# National Toxicology Program [NTP]
# U.S. Food and Drug Administration [FDA]
# Kisspeptin and its receptor KISS1R play key roles in mammalian reproduction due to their involvement in the onset of puberty and control of the hypothalamic-pituitary-gonadal axis such as regulates GnRH release from the hypothalamus. The kisspeptin/KISS1R system also plays a direct role in peripheral organs (including the ovary, testis, uterus, and placenta) and is implicated in reproductive diseases such as miscarriage and polycystic ovary syndrome (PCOS). Abnormal KISS1R activity is associated with abnormal puberty, infertility, endometriosis, and hormone-dependent tumors. The KISS1 receptor (KISS1R, also called GPR54), a G-protein-coupled receptor (GPCR), acts (through phospholipase C) to increase intracellular inositol trisphosphate and then release intracellular calcium stores. Cell-based KISS1R-HEK293 assay is using HEK293 cells that have been genetically engineered to express the human KISS1R, which activity can be measured by calcium signaling. A compound/drug can activate (agonist) KISS1R that can be monitored by levels of intracellular calcium.
# KISS1R-HEK293 cells developed by Codex Corp contain human KISS1R gene, which was stably integrated into HEK 293 cells. The compound activation can be detected by fluorescence intensity via calcium flux assay. This cell line has been used to screen the Tox21 10K compound library to identify agonists of KISS1R.
# KISS1R-Hek293 cells were dispensed at 1500 cells/4uL/well in 1536-well black wall/clear bottom plates using a multidrop dispenser. After the assay plates were incubated at a 37 C/5% CO2 incubator for 18 hours, 4 microL of Calcium Dye Solution was added to each well. The plates were incubated at 37 C for 1 hour. And then 23 nL of compounds dissolved in DMSO, positive controls, or DMSO only was transferred to the assay plate by a pin tool station. The fluorescence intensity in the plates was measured using FDSS 7000EX kinetic plate reader with a filter set of Ex/Em=480/540 for 3 min at 1 sec intervals. Each test compound was measured at 15 concentrations and in triplicates.
# On the % scale 0 is the no-effect control and ±100 the full control effect; potency means the concentration at half of the fitted maximal effect.
# Chain of KiSS-1 receptor (Homo sapiens) (Q969F8 whole entry, looked up): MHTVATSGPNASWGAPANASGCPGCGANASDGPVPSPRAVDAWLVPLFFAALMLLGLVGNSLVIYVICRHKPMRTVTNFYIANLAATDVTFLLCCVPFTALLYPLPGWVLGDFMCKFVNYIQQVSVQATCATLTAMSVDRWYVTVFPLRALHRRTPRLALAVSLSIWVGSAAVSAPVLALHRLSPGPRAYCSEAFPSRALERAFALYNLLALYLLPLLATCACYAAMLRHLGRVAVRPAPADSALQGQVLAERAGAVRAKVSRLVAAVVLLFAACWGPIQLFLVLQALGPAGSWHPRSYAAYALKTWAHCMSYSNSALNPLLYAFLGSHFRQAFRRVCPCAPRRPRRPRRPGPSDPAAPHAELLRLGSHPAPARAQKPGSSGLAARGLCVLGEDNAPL
SMILES,activation,Potency
O=C(CCCCCCC(=O)Nc1ccccc1)NO,-2.1% [at 35.3 µM],–
CCCCCCCCNC,-1.2%,–
CCCCCCCC/C=C\CCCCCCCC(=O)OCCOC(=O)CCCCCCC/C=C\CCCCCCCC,4.37%,–
O=S(=O)(O)c1cc(O)ccc1O,0.096%,–
CN1CCN(CCCN2c3ccccc3Sc3ccc(S(=O)(=O)N(C)C)cc32)CC1,0.0221% [at 35.3 µM],–
O=CNc1ccccc1,0.716%,–
O=C(OCC(COC(=O)c1cccnc1)(COC(=O)c1cccnc1)COC(=O)c1cccnc1)c1cccnc1,1.01% [at 35.3 µM],–
CCOC(=O)C(C)Oc1ccc(Oc2nc3ccc(Cl)cc3o2)cc1 (stereo not given),2.88%,–
Cc1ccc(O)c(C(=O)c2ccccc2)c1,1.64%,–
C#CCN(C)CCCOc1ccc(Cl)cc1Cl,0.498% [at 35.3 µM],–
O=C(/C=C/c1ccc(O)c(O)c1)O[C@@H](C(=O)O)[C@@H](OC(=O)/C=C/c1ccc(O)c(O)c1)C(=O)O,-1.71%,–
CCCC[N+](C)(CCCC)CCCC,0.027%,–
CCCC(CCC)(C(=O)OCC)C(=O)OCC,-0.836% [at 35.3 µM],–
NC(CCC(=O)O)C(=O)O (stereo not given),-0.438%,–
C=C(C)C(=O)OCCCCCCCCCC,1.94%,–
O=C(Nc1ccccc1)c1cc(Cl)ccc1O,5.84%,–
O=c1[nH]nc(-c2ccc([N+](=O)[O-])o2)o1,-0.0063%,–
O=S1(=O)N=C(O)c2ccccc21,-0.484% [at 35.3 µM],–
CCn1nc(C)c2c1C(=O)NCC(c1ccc(O)cc1)=N2,2.36%,–
CCN(Cc1ccccc1)c1ccccc1,0.0722%,–

SMILES,activation,Potency
CNC(C)=O,0.443%,–
CC(=O)/C(C)=C/C1C(C)=CCCC1(C)C (stereo not given),-0.661%,–
Nc1ccc2c3c(cccc13)-c1ccccc1-2,–,55.5 µM (active)
FC1(F)C(F)(F)C(F)(F)C2(F)C(F)(F)C(F)(F)C(F)(F)C(F)(F)C2(F)C1(F)F (stereo not given),-1.21% [at 35.3 µM],–
CC/C=C\C/C=C\C/C=C\CCCCCCCC(=O)OCC,2.02%,–
CCCCCCCCS(=O)C(C)Cc1ccc2c(c1)OCO2 (stereo not given),3.84%,–
CC(=O)CC(=O)Nc1ccc(S(=O)(=O)O)cc1,1.1%,–
CN(C/C=C/C#CC(C)(C)C)Cc1cccc2ccccc12,-0.332% [at 35.3 µM],–
CNCCCCOc1ccccc1Cc1ccccc1,8.52% [at 35.3 µM],–
CCCCC(CC)C(=O)OCCOCCOCCOCCOC(=O)C(CC)CCCC (stereo not given),3.21%,–
C[C@]12CCC(=O)C=C1[C@@H]1C[C@@H]1[C@H]1[C@@H]3[C@@H]4C[C@@H]4[C@@]4(CCC(=O)O4)[C@@]3(C)CC[C@@H]12,1.74% [at 35.3 µM],–
CCO[C@H](Cc1ccc(OCCc2ccc(OS(C)(=O)=O)cc2)cc1)C(=O)O,0.874% [at 35.3 µM],–
CCOc1ccc2c(c1)C(C)CC(C)(C)N2 (stereo not given),0.36%,–
CCN(Cc1ccncc1)C(=O)C(CO)c1ccccc1 (stereo not given),-0.793% [at 35.3 µM],–
CC(=O)OC/C=C(/C)CCC=C(C)C,-0.729%,–
CCN(CCCc1ccccc1)CCCc1ccccc1,7.93% [at 35.3 µM],–
CNCC[C@H](Oc1cccc2ccccc12)c1cccs1,6.9% [at 35.3 µM],–
C[n+]1c2cc(N)ccc2cc2ccc(N)cc21 (tested in a mixture with another compound),–,21.3 µM (active)
CN(C)CCOC(=O)C(c1ccccc1)C1(O)CCCC1 (stereo not given),-0.0402% [at 35.3 µM],–
CCCOC(OCCC)OCCC,-1.57%,–
